# PfHsp90 yeast 2 = growth inhibition of PfHsp90-expressing yeast, primary screen, antimalarial PfHsp90 inhibitor project, S. cerevisiae, BacTiter-Glo luminescence, single point, set 2. BacTiter-Glo ATP, 48 h; yeast lacking PDR1 and PDR3 efflux regulators. inhibition, % at 9.4 µM. hit rate 0.32% among 310,000;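 active = every replicate shows inhibition above about 80%, whatever the replicate mean, limit read from the data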;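 note: 0% = DMSO neutral controls and 100% = 20 µM radicicol positive controls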
# TIM10 inh = growth inhibitors of isogenic TIM10 control yeast, primary screen, counter-screen for tim10-1 yeast inhibitor project, luminescence, uHTS. S. cerevisiae TIM10 strain growth, BacTiter-Glo luminescence, 24 h. hit rate 1.4% among 330,000. AID 463195, 2010. inhibition, % at 10 µM;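 active = inhibition of 40% or more at the single tested concentration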;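 note: wild-type TIM10 isogenic control strain grown at permissive 25 °C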
# Mot1-301 SUMO = yeast Mot1-301 growth rescue at high temperature, primary screen, SUMOylation pathway inhibitor project, S. cerevisiae, ATP luminescence, 38.5C; S. cerevisiae Mot1-301 growth rescue; percent above DMSO median, 100 means doubled; growth rescue, % at 18.8 µM; hit rate 1% among 320,000; AID 2716, 2010;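 active = every valid replicate shows activation above 250% relative to neutral control wells; inactive = the rest, any valid replicate at or below 250%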;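 note: OY570 slx delta 5 strain wells were the positive control but not used for scaling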
# tim10-1 inh = growth inhibitors of tim10-1 mutant yeast, primary screen, luminescence, uHTS | AID 463190, 2010 | inhibition, % at 20 µM | S. cerevisiae tim10-1 ts strain growth, BacTiter-Glo, 24 h | hit rate 2.2% among 330,000;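 active = inhibition of at least 40%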;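 note: mutant grown at 25 °C; 0% = DMSO wells with yeast and 100% = wells holding no yeast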
# tim23-1 inh = growth inhibitors of tim23-1 mutant yeast, primary screen, luminescence, uHTS; S. cerevisiae tim23-1 growth, BacTiter-Glo luminescence, 24 h; inhibition, % at 20 µM; hit rate 1.3% among 330,000;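 active = growth inhibition of the mutant yeast at or above 50%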;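 note: temperature-sensitive mutant grown at 25 °C; plate controls were DMSO-treated mutant yeast for no effect and medium wells lacking yeast for full effect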
# tim23-1 conf = tim23-1 mutant yeast growth inhibitors, confirmation, luminescence, single concentration. AID 463218, 2010. S. cerevisiae tim23-1 growth, BacTiter-Glo luminescence, 24 h. shares compounds with tim23-1 inh. hit rate 83% among 4,400. inhibition, % at 20 µM;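 active = inhibition above about 39% in either of two replicate wells at 20 µM, limit read from the data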;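 note: temperature-sensitive tim23-1 mutant grown at 25 °C; 0% = DMSO wells with yeast and 100% = medium wells without yeast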
# * hit, by the source's call; nt = no result given. Sampled rows, rich in hits. Any-hit rate of the full collection: about 4.4%.
SMILES,PfHsp90 yeast 2,TIM10 inh,Mot1-301 SUMO,tim10-1 inh,tim23-1 inh,tim23-1 conf
CCOc1ccc(NC(=O)c2ccccc2CO)cc1,-12,1,135,17,58*,12
COc1cc(/C=C/C(=O)OCC(=O)NCc2ccccc2OC)ccc1O,3,-10,-11,-10,89*,17
CC(C)Nc1cc(C(F)(F)F)nc(-c2ccccn2)n1,nt,-13,nt,35,-10,nt
CCCNC(=O)c1n[nH]c2c1CC(C(C)(C)CC)CC2 (stereo unspecified),7,24,0,37,57*,58*
O=C(Nc1cccc(-c2nc3ccccc3s2)c1)c1ccc2c(c1)OCO2,-8,-7,2,-3,-7,nt
COCCNS(=O)(=O)c1cc(C(=O)O)ccc1OC,23,4,61,-9,7,nt
COc1ccccc1/C=C1\C(=O)Nc2ccccc21,-20,35,23,31,62*,46*
CCN(CCCNC(=O)CCc1nc(-c2ccc(C)cc2)no1)c1cccc(C)c1,-16,29,22,31,52*,43*
CC(=O)NC(c1ccco1)c1ccc2cccnc2c1O (stereo unspecified),4,-11,-10,30,17,nt
CC1=CC(C)(C)N(C(=O)c2ccc(F)cc2)c2cc3c(cc21)OCO3,-1,39,-23,35,54*,44*
CCOC(=O)C(=Cc1ccc(Br)cc1)C(=O)OCC,19,nt,-39,nt,nt,nt
C=CCNC(=O)/C(C#N)=C/c1ccc(SC)cc1,-7,2,-18,0,2,nt
COC(=O)/C(=C\c1ccc(O)cc1)c1nc2ccccc2[nH]1,-65,24,-22,23,22,nt
CC(=O)Nc1ccc2ccccc2c1[N+](=O)[O-],5,nt,nt,nt,nt,nt
COc1ccc(C(=O)NN2C(=O)C3CCC(C)(C2=O)C3(C)C)cc1 (stereo unspecified),0,-1,-4,12,29,nt
Clc1cccc(Cl)c1C1Nc2cccc3cccc(c23)N1,-6,30,5,29,53*,75*
O=C(/C=C\Nc1cccc(F)c1)c1cccs1,-9,24,566,8,53*,51*
CCCCNC(=S)N/N=C/c1cc(C)ccc1C,-37,24,16,18,53*,42*
CC1=NOC(=O)/C1=C/c1ccc2c(c1)OCO2,-25,-2,-15,-8,23,nt
Cc1ccc(C)c(Cn2nc3c4ccccc4n(Cc4ccccc4)cc-3c2=O)c1,4,1,nt,0,-2,nt
Brc1cccc(-c2n[nH]c(-c3ccccc3)n2)c1,-38,23,49,24,69*,48*
O=C1CN(C(=O)COC(=O)c2ccc([N+](=O)[O-])o2)c2ccccc2N1,-3,-4,-10,11,14,nt
COc1cccc(-c2sc3ccccc3c2-c2ccc(OCCN3CCCCC3)cc2)c1,29,7,162,-31,70*,-12
O=C1N(c2ccccc2C(F)(F)F)O[C@]1(c1ccccc1)C1CCCC1,-47,3,16,-55,11,nt
O=C(CN1C(=O)S/C(=C/c2ccncc2)C1=O)Nc1ccccc1,10,34,2,31,53*,51*
c1ccc(C2=NNC(c3ccccn3)=NN2)nc1,6,30,-4,32,26,nt
CCc1ccc(NC(=O)c2nc(S(=O)(=O)Cc3ccccc3)ncc2Cl)cc1,99*,-1,171,-105,66*,22
O=C(Nc1ccccc1-c1ccccc1)NC1CC2CCCC(C1)N2Cc1ccc(F)cc1 (stereo unspecified),-16,0,126,10,56*,17

# Screening data from PubChem BioAssay.
